Our source for the cytotoxicity call values is the antibiotic and cytotoxicity screens of Wong et al. (2023).

The whole screen tested about 39,000 compounds, of which about 3,300 (8.5%) were called active. The sample as a whole holds a higher share of actives than the screen did.

The subject of this experiment is HepG2. The experiment in a line: cytotoxicity call (relative viability < 0.9). The conditions noted are these: 10 µM.
For `Cc1ccc(S(=O)(=O)c2c[nH]c(=O)[nH]2)cc1`, the cytotoxicity call was “inactive”.
Turning to `C[C@@H]1CCCCO[C@@H](CN(C)C(=O)Nc2ccc3c(c2)OCO3)[C@@H](C)CN([C@@H](C)CO)C(=O)c2cc(NC(=O)CCC(F)(F)F)ccc2O1`, the cytotoxicity call was “inactive”.
Then `CCOC(=O)c1nnn(-c2nonc2N)c1CN1CCSCC1`, with “inactive”.
Then `C[C@@H]1CN([C@@H](C)CO)C(=O)Cc2cc(NC(=O)CCN3CCOCC3)ccc2O[C@H]1CN(C)S(=O)(=O)c1cn(C)cn1`, with “inactive”; and `C[C@@H]1CCCCO[C@H](CN(C)Cc2ccc(Cl)c(Cl)c2)[C@H](C)CN([C@H](C)CO)C(=O)c2cc(NC(=O)CCC(F)(F)F)ccc2O1`, with “active”; and `C[C@H]1CN([C@@H](C)CO)C(=O)c2cc(NS(=O)(=O)c3ccccc3)ccc2O[C@@H]1CN(C)CC1CC1`, with “inactive”.
Next, `C[C@@H]1CN([C@@H](C)CO)C(=O)CCCn2nncc2CO[C@H]1CN(C)Cc1ccc(C(=O)Nc2ccccc2N)cc1`: “inactive”.
As for `OCCn1cncn1`, the cytotoxicity call is “inactive”.
Then `COc1ccc(S(=O)(=O)N[C@@H]2C=C[C@H](CC(=O)N3CCN(c4ccccc4)CC3)O[C@H]2CO)cc1`, with “inactive”; and `C[C@H](CO)N1C[C@H](C)[C@@H](CN(C)Cc2ccccc2)OCCCC[C@H](C)Oc2ccc(NC(=O)NC3CCCCC3)cc2C1=O`, with “inactive”; and `C[C@@H]1CN([C@H](C)CO)C(=O)c2cc(NC(=O)Cn3cnnn3)ccc2O[C@@H]1CN(C)CC1CC1`, with “inactive”.
Next, `Nc1ncnc2c1ncn2C1OC(COP(=O)(O)O)C(O)C1O` (configuration not stated): “inactive”; `C[C@@H]1CN([C@H](C)CO)C(=O)Cc2cc(NC(=O)CCCCCC(=O)Nc3ccccc3N)ccc2O[C@H]1CN(C)C(=O)Nc1ccccc1`: “inactive”.
Next, `O=C(NC1CCC1)[C@H]1[C@H](CO)[C@H]2Cn3c(cccc3=O)[C@H]2N1CC1CCOCC1`: “inactive”; `Cc1ccc(OC(=O)N(C)C[C@@H]2OCc3ccccc3-c3ccccc3C(=O)N([C@@H](C)CO)C[C@H]2C)cc1`: “inactive”.
For the molecule `C[C@@H]1CN([C@@H](C)CO)C(=O)c2cc(NC(=O)CCCN(C)C)ccc2O[C@@H]1CN(C)Cc1ccccc1`, the cytotoxicity call is “inactive”.
Consider `COc1cc(N2CCC(N3CCN(C)CC3)CC2)ccc1Nc1ncc(Cl)c(Nc2ccccc2S(=O)(=O)C(C)C)n1`, for which the cytotoxicity call was “active”.
Next, `C[C@H](NC(=O)[C@H]1N[C@H]2c3ccc(-c4ccc(C(=O)N(C)C)cc4)c(=O)n3C[C@H]2[C@@H]1CO)c1ccccc1`: “inactive”; `O=c1[nH]nc(Br)c(=O)[nH]1`: “inactive”; `C[C@H](CO)N1C[C@H](C)[C@H](CN(C)C(=O)Nc2ccc(F)cc2)OCCCC[C@H](C)Oc2ccc(NC(=O)NC3CCCCC3)cc2C1=O`: “inactive”.
With `COc1nc(N)nc2c1ncn2[C@@H]1O[C@H](CO)[C@@H](O)[C@@H]1O`, the cytotoxicity call is “inactive”.
Next, `C[C@H]1CN([C@@H](C)CO)C(=O)c2cccc(NC(=O)c3nc4ccccc4s3)c2O[C@H]1CN(C)Cc1ccc(Oc2ccccc2)cc1`: “active”; `Cc1cc(=O)n2ncnc2n1CC(=O)NN`: “inactive”.
Next, `C[C@@H]1CCCCO[C@@H](CN(C)S(=O)(=O)c2cccs2)[C@H](C)CN([C@@H](C)CO)C(=O)c2cc(NS(=O)(=O)c3cn(C)cn3)ccc2O1`: “inactive”; `CC(C)(C)S(=O)N1Cc2cc(C(=O)N3CCN(Cc4ccccc4)CC3)nc(-c3cccc(-c4cc5ccccc5o4)c3)c2[C@H]1CCO` (some centres not stated): “active”.
On to `O=C1CSC(/N=C/c2ccccc2O)=NN1`, for which the cytotoxicity call was “active”.
`C[C@H]1CN([C@@H](C)CO)C(=O)Cc2cc(NS(=O)(=O)c3cn(C)cn3)ccc2O[C@@H]1CN(C)Cc1ccccc1`: the cytotoxicity call was “inactive”.
With `C[C@@H]1CN([C@H](C)CO)C(=O)c2cc(C#Cc3ccccc3)cnc2O[C@H]1CN(C)S(=O)(=O)c1ccccc1F`, the cytotoxicity call is “inactive”.
On to `C[C@@H]1CN([C@H](C)CO)C(=O)c2cc(NC(=O)c3ccccc3)ccc2O[C@@H](C)CCCCO[C@H]1CN(C)C(=O)CCC(F)(F)F`, for which the cytotoxicity call is “inactive”.
Next, `C[C@H]1O[C@@H](OC[C@H]2O[C@@H](O[C@H]3CC[C@]4(C)[C@H]5CCC6=C(CC[C@@]7(C(=O)O[C@@H]8O[C@H](CO)[C@@H](O)[C@H](O)[C@H]8O[C@@H]8O[C@H](CO)[C@@H](O)[C@H](O)[C@H]8O)CCC(C)(C)C[C@@H]67)[C@]5(C)CC[C@H]4C3(C)C)[C@H](O)[C@@H](O)[C@@H]2O)[C@H](O)[C@@H](O)[C@@H]1O`: “inactive”; `C[C@H](CO)N1C[C@H](C)[C@@H](CN(C)C(=O)c2ccc3c(c2)OCO3)Oc2cc(C#Cc3ccccc3F)ccc2S1(=O)=O`: “inactive”; `CC(C)(C)[S@@](=O)N1Cc2cc(C(=O)N3CCCCC3)nc(-c3cccc(C4=CCCC4)c3)c2[C@H]1CCO`: “inactive”.
Next, `C[C@H]1CN([C@@H](C)CO)C(=O)Cc2cc(NS(=O)(=O)c3cn(C)cn3)ccc2O[C@H]1CN(C)S(=O)(=O)c1ccc(F)cc1`: “inactive”; `C[C@H](CO)N1C[C@H](C)[C@H](CN(C)Cc2ccncc2)Oc2ccc(NC(=O)Nc3ccc(C(F)(F)F)cc3)cc2CC1=O`: “active”; `COc1ccc([Si](C)(C)[C@H]2[C@H](CC(=O)N(CCO)Cc3ccccc3)O[C@@]3(C(=O)N(Cc4cccc(N5C(=O)c6cccc7cccc5c67)c4)c4ccccc43)[C@@H]2C)cc1`: “active”.
Then `C[C@@H]1CN([C@@H](C)CO)C(=O)c2cc(NC(=O)NC3CCCCC3)ccc2O[C@H]1CN(C)Cc1ccc(Cl)c(Cl)c1`, with “inactive”; and `COc1ccc(NC(=O)Nc2ccc3c(c2)C(=O)N([C@@H](C)CO)C[C@H](C)[C@H](CN(C)C(=O)C2CCCCC2)OCCCC[C@H](C)O3)cc1`, with “active”; and `CCCCCCCCCC(=O)N[C@H]1[C@H](Oc2c3cc4cc2Oc2ccc(cc2Cl)[C@@H](O[C@@H]2O[C@H](CO)[C@@H](O)[C@H](O)[C@H]2NC(C)=O)[C@@H]2NC(=O)[C@H](NC(=O)[C@@H]4NC(=O)[C@H]4NC(=O)[C@@H](Cc5ccc(c(Cl)c5)O3)NC(=O)[C@@H](N)c3ccc(O)c(c3)Oc3cc(O)cc4c3)c3ccc(O)c(c3)-c3c(O[C@H]4O[C@H](CO)[C@@H](O)[C@H](O)[C@@H]4O)cc(O)cc3[C@H](C(=O)O)NC2=O)O[C@H](CO)[C@@H](O)[C@@H]1O`, with “inactive”.
Turning to `Cc1ccc(S(=O)(=O)Nc2ccc3c(c2)C(=O)N([C@H](C)CO)C[C@H](C)[C@@H](CN(C)S(=O)(=O)c2ccc(C)cc2)OCCCC[C@H](C)O3)cc1`, the cytotoxicity call is “inactive”.
Then `O=C(C[C@@H]1CC[C@H]2[C@@H](COC[C@@H](O)CN2Cc2ccccc2F)O1)N[C@@H]1CCN(Cc2ccccc2)C1`, with “inactive”.
Then `Cc1ccnc([C@@H](N)C2CC2)c1`, with “inactive”; and `OC[C@H]1CCCN1CC1CC1`, with “inactive”.
Then `C[C@@H]1CCCCO[C@H](CN(C)Cc2ccccc2)[C@@H](C)CN([C@@H](C)CO)C(=O)c2cc(NC(=O)c3ccccc3)ccc2O1`, with “inactive”; and `C[C@H](CO)N1C[C@H](C)[C@@H](CN(C)Cc2ccc(Oc3ccccc3)cc2)Oc2c(NC(=O)C3CC3)cccc2C1=O`, with “inactive”; and `O=C1CNCCN1C1CCCC1`, with “inactive”.
In the case of `C[C@H]1CN([C@@H](C)CO)C(=O)CCCn2nncc2CO[C@H]1CN(C)Cc1ccc2c(c1)OCCN2C`, the cytotoxicity call was “inactive”.
Then `C[C@@H]1CN([C@@H](C)CO)C(=O)Cc2cc(NC(=O)c3ccncc3)ccc2O[C@@H]1CN(C)Cc1ccc(Oc2ccccc2)cc1`, with “active”.
Then `C[C@@H]1CN([C@@H](C)CO)C(=O)c2cc(NC(=O)C3CCCCC3)ccc2O[C@@H](C)CCCCO[C@@H]1CN(C)Cc1ccccc1`, with “inactive”.
As to `C[C@H](CO)N1C[C@H](C)[C@@H](CN(C)Cc2cccc3c2OCCCO3)OCc2cn(nn2)CCCC1=O`, the cytotoxicity call is “inactive”.
Then `Cc1noc(C)c1NC(=O)N(C)C[C@@H]1Oc2ccc(NC(=O)Nc3ccc(C(F)(F)F)cc3)cc2CC(=O)N([C@H](C)CO)C[C@H]1C`, with “inactive”; and `COc1ccc(CN(C)C[C@H]2Oc3ccc(NS(=O)(=O)c4c(C)noc4C)cc3CC(=O)N([C@H](C)CO)C[C@@H]2C)cc1`, with “inactive”; and `COCCNC(=O)C[C@@H]1CC[C@@H]2[C@H](COc3ccc(NC(=O)Nc4cccc(F)c4)cc3C(=O)N2C)O1`, with “inactive”.
Then `CC(=O)n1cc([C@@H]2C=C(C(=O)N3CCCCCCC3)O[C@H](OCc3ccc(CO)cc3)C2)c2ccccc21`, with “inactive”; and `C[C@@H]1CN([C@@H](C)CO)C(=O)c2cccc(NC(=O)C3CCCCC3)c2O[C@H]1CN(C)Cc1ccc(C(=O)Nc2ccccc2N)cc1`, with “inactive”.
As for `O=C(Nc1ccno1)N1CCOCC1`, the cytotoxicity call was “inactive”.
Next, `Cc1cc(C(=O)Nc2ccc3c(c2)C(=O)N(C)[C@@H]2CC[C@@H](CC(=O)NCC(F)(F)F)O[C@H]2CO3)no1`: “inactive”; `COc1ccc(S(=O)(=O)Nc2ccc3c(c2)C(=O)N([C@H](C)CO)C[C@@H](C)[C@H](CN(C)C(=O)Nc2cccc4ccccc24)O3)cc1`: “inactive”; `CNC(=O)C[C@H]1C[C@@H]2CN(S(=O)(=O)c3cccnc3)C[C@@H]2O1`: “inactive”.
Then `Oc1cc(O)c2cc(O)c(-c3ccc(O)c(O)c3)[o+]c2c1.[Cl-]`, with “inactive”; and `O/N=C1\CCCCc2c1[nH]c1ccc(C3CCCCC3)cc21`, with “inactive”; and `CCCN(C)C[C@H]1OCCCC[C@@H](C)Oc2ccc(NC(=O)Nc3ccc(C(F)(F)F)cc3)cc2C(=O)N([C@@H](C)CO)C[C@H]1C`, with “active”.
Next, `COc1ccc([C@H]([C@@H](O)Cc2ccccc2)N(C[C@H](/C=C/c2ccccc2)CC(=O)N(C)C)[C@@H](Cc2ccccc2)C(OC)OC)cc1`: “active”.
